SMILES strings stand for the structures. Results filed as inconclusive are left out. A number with no mark means an inactive call. Activity calls are given as the source filed them. Unless noted, the call rests on the fitted dose curve; in most records, active means well fitted curve in the direction sought with a large enough effect; inconclusive means small, poorly fitted or top-dose-only effect, or another doubt; inactive means no such curve, though single readings can be large; an effect the other way counts as inactive or inconclusive. *1 amine or outer side, *2 acyl side, *3 side chain or, on linkers, in order; H or OH if unused. Where a SMILES comes first, the peptide text is derived from it. Bridges are numbered along the chain shown (N, C = ends). [ ]: non-standard residue; d: D form. The star is where a group is joined. pTerphenylCO(4''-OnC5H11) = CCCCCOc1ccc(-c2ccc(-c3ccc(C(=O)*)cc3)cc2)cc1; Orn(4R-OH,5R-OH) = O=C([C@H](C[C@@H](O)[C@@H](O)N[*:3])N[*:1])[*:2]; hTyr(3S-OH,4S-OH) = N[C@H](C(=O)O)[C@H](O)[C@@H](O)c1ccc(O)cc1; Pro(3S-OH,4S-Me) = C[C@H]1CN[C@H](C(=O)O)[C@H]1O; Hyp = O=C(O)[C@@H]1C[C@@H](O)CN1
Potency means the concentration at half of the fitted maximal effect.

Chain of N-terminal Xaa-Pro-Lys N-methyltransferase 1 (Homo sapiens) (Q9BV86 whole entry, looked up): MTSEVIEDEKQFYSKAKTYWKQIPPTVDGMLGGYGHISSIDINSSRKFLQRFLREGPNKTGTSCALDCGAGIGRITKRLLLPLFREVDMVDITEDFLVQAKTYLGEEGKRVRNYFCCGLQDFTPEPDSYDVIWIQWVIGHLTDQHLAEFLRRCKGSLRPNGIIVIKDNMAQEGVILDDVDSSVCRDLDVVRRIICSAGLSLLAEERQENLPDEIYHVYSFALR

The target of the first assay is Cytochrome P450 2C9 (Homo sapiens) (UniProt P11712). The assay can be described thus: Cytochrome P450 family 2 subfamily C member 9 (CYP2C9) small molecule antagonists: luciferase biochemical (cell-free) qHTS assay (AID 1645842; active means well fitted curve in the direction sought with a large enough effect in the repeat runs; an effect the other way counts as inactive or inconclusive; further: nearly all actives have a fitted effect of over 55% in size; on activity change, negative = inhibition: on the % scale 0 is the no-effect control and ±100 the full control effect). To be noted: P450-Glo CYP2C9 enzyme assay, luciferin luminescence; series mostly up to 57.4 µM; activity change, negative = inhibition: at the top concentration. A digest of the protocol: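 P450-Glo CYP2C9 system: proluciferin substrate with enzyme in mix containing 0.4% BSA, 10 min at room temperature, then NADPH regeneration solution added and incubated 1 h at 37C. Detection reagent stopped reaction; luminescence read after 20 min as RLU.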
Chain of Cytochrome P450 2C9 (Homo sapiens) (P11712 whole entry, looked up): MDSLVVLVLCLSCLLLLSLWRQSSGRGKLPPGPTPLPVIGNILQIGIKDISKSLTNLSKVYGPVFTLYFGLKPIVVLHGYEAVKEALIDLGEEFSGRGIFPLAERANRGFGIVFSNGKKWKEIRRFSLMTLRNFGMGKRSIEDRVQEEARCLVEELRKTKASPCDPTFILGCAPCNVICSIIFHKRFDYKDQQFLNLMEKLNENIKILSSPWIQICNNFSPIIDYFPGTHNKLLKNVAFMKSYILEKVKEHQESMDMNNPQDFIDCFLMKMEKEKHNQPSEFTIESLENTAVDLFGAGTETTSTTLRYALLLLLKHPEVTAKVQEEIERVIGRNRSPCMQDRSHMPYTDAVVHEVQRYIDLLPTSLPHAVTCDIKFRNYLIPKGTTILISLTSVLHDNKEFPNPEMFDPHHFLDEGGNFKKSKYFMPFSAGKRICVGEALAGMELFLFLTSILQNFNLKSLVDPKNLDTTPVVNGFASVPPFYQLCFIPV
Turning to `CCOc1ccc(-n2c([C@@H](C)N(Cc3cccnc3)C(=O)Cc3ccc(OC(F)(F)F)cc3)nc3ncccc3c2=O)cc1`, the Potency is 0.952 µM (active). Turning to `CC(C)(C)c1ccc(C(=O)Nc2cc(Cl)c(Br)cc2C(=O)O)cc1`, the Potency was 16.9 µM (active). `O=C(NCCN1CCC(n2c(=O)[nH]c3ccccc32)CC1)c1ccc2ccccc2c1`: the Potency is 7.56 µM (active).

As for `CCCCNc1ncc(-c2ccc(CN3CCOCC3)cn2)c(NC2CCC(O)CC2)n1` (stereo unspecified), the “activity change, negative = inhibition” value is -4.91%. In the case of `S=C(c1ccc(-c2ccc(Cl)c(Cl)c2)o1)N1CCCCC1`, the Potency was 3.38 µM (active). Same read-out and setting: the same measure for `Cc1cc(C)cc(-c2cnc3cc(Cl)c(-c4cccc(O)c4)cc3c2OCCCN)c1`: 1.2 µM (active). Take `NC(=O)c1cccc2[nH]c(-c3ccc(C4CCCN4)cc3F)nc12` (stereo unspecified): the Potency is 10.7 µM (active). Take `CN1CC2CN(c3ccc4oc5ccccc5c(=O)c4c3)CC2C1` (stereo unspecified): the “activity change, negative = inhibition” value was 8.73% [at 23.9 µM]. As for `Cc1cc(C)nc(SCC(=O)Nc2ncc(Cc3cccc4ccccc34)s2)n1`, the Potency was 10.7 µM (active).

Regarding `CC[C@@H](Nc1c(Nc2cccc(C(=O)N(C)C)c2O)c(=O)c1=O)c1cc(C(C)C)co1`, the Potency is 5.35 µM (active). Turning to `Cc1cccc(CC(=O)N2CCc3c2ccc(-c2cn(C)c4ncnc(N)c24)c3F)n1`, the Potency was 10.7 µM (active). Take `CC(C)c1ccc(NC(=O)c2cccs2)c(-c2nc3ccccc3[nH]c2=O)c1`: the Potency is 10.7 µM (active).

As for `C[C@@H]1CCCN1CCc1cc2cc(-c3ccc(C#N)cc3)ccc2o1`, the “activity change, negative = inhibition” value was 2.5%.

The next assay concerns the target N-terminal Xaa-Pro-Lys N-methyltransferase 1 (Homo sapiens) (UniProt Q9BV86). The assay can be described thus: Confirmatory qHTS for Inhibitors of N-terminal methyltransferase 1 (NTMT1): MTaseGlo Assay (AID 1645874). Further: nearly all actives have a fitted effect of over 65% in size.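 On activity change, negative = inhibition: luminescence from SAH made as NTMT1 methylates SPKRIA peptide using SAM; 0% = DMSO control and -100% = no-enzyme control.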 To be noted: NTMT1 enzyme, MTase-Glo SAH luminescence; series mostly up to 100 µM; activity change, negative = inhibition: at the top concentration. An outline of the steps:
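SPKRIA peptide at 1 uM was methylated by 125 nM NTMT1 using 100 uM SAM over 30 min at room temperature, following a 15 min compound preincubation. Product SAH was detected luminescently.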
A general note: Quantitative high-throughput screening tests each substance at several concentrations.
With `CCOc1ccc(Cc2nc(-c3c(C)nc4ccccn34)cs2)cc1`, the “activity change, negative = inhibition” value was -1.86%. Consider `NCC(CNc1nc(Nc2cccc(NC(=O)N3CCCC3)c2)ncc1I)C(=O)c1cccs1` (stereo unspecified), for which the Potency is 22.4 µM (active). Still for that read-out and setting: the same measure for `COc1cccc(-c2cn(-c3ccc(CCN4CCC(O)CC4)cc3)c3ncnc(N)c23)c1`: 35.5 µM (active); for `CN(C)CCCn1cc(C2=C(c3c[nH]c4ccccc34)C(=O)NC2=O)c2ccccc21`: 39.8 µM (active).

For the compound `O=C(Cc1c(F)cccc1F)Nc1cc(OCc2ccc(Cl)cc2)ccn1`, the “activity change, negative = inhibition” value was -6.43%. In the case of `C/C=C/C=C/C=C/C(=O)O[C@@H]1C=C2COC(=O)[C@]2(O)[C@@]2(C)CCCC(C)(C)[C@H]12`, the “activity change, negative = inhibition” value was -9.22% [at 51.5 µM].

Regarding `O=c1nc(-c2ccccn2)sc2ccccc12`, the “activity change, negative = inhibition” value is -6.04%. Still for that read-out and setting: the same measure for `COc1c(C(C)C)c(O)c(O)c2c1C(OC)[C@H]1OC(=O)[C@@]23CCCC(C)(C)[C@H]13` (stereo partly specified): -2.21% [at 51.5 µM].

Regarding `CC[C@@H](C)Nc1cc(C(=O)NC2CC3CC[C@@H](C2)N3c2ccc(C(=O)C3CC3)cn2)c(C)cc1C(N)=O` (stereo partly specified), the “activity change, negative = inhibition” value was 1.41%. Take `C/C(=N\N=C(N)N)c1cc(NC(=O)CCCCCCCCC(=O)Nc2cc(/C(C)=N/N=C(N)N)cc(/C(C)=N/N=C(N)N)c2)cc(/C(C)=N/N=C(N)N)c1`: the Potency was 20 µM (active). For `CCCC1(CCC)CCC2(CCN(CCCN(CC)CC)C2)CC1`, the Potency is 50.1 µM (active). As for `CCCCCOc1ccc(-c2ccc(-c3ccc(C(=O)N[C@H]4C[C@@H](O)[C@@H](O)NC(=O)[C@@H]5[C@@H](O)[C@@H](C)CN5C(=O)[C@H]([C@@H](C)O)NC(=O)[C@H]([C@H](O)[C@@H](O)c5ccc(O)cc5)NC(=O)[C@@H]5C[C@@H](O)CN5C(=O)[C@H]([C@@H](C)O)NC4=O)cc3)cc2)cc1` ({pTerphenylCO(4''-OnC5H11)}-[Orn(4R-OH,5R-OH)]T[Hyp][hTyr(3S-OH,4S-OH)]T[Pro(3S-OH,4S-Me)]; lactam 1-C), the “activity change, negative = inhibition” value was 4.99% [at 51.5 µM].

Tested on in a further assay: not listed separately
Briefly: Primary qHTS for inhibitors of nuclear receptor binding SET domain protein 2 (NSD2) in an isogenic RCH-ACV NSD2 p.E1099K mutant (9B) (AID 1645876). Further: nearly all actives have a fitted effect of over 70% in size. On activity change, negative = viability loss: on the % scale 0 is the no-effect control and ±100 the full control effect. The conditions noted are these: RCH-ACV (leukaemia line) NSD2 E1099K (9B) viability, CellTiter-Glo, 72 h; series mostly up to 44.9 µM; activity change, negative = viability loss: at the top concentration.
Turning to `CCOc1ccc(Cc2nc(-c3c(C)nc4ccccn34)cs2)cc1`, the Potency is 0.183 µM (active). Take `NCC(CNc1nc(Nc2cccc(NC(=O)N3CCCC3)c2)ncc1I)C(=O)c1cccs1` (stereo unspecified): the Potency was 1.15 µM (active). Regarding `COc1cccc(-c2cn(-c3ccc(CCN4CCC(O)CC4)cc3)c3ncnc(N)c23)c1`, the Potency was 1.63 µM (active). Take `CN(C)CCCn1cc(C2=C(c3c[nH]c4ccccc34)C(=O)NC2=O)c2ccccc21`: the Potency was 5.78 µM (active). The same measure, in the same setting: the same measure for `O=C(Cc1c(F)cccc1F)Nc1cc(OCc2ccc(Cl)cc2)ccn1`: 18.3 µM (active). As to `C/C=C/C=C/C=C/C(=O)O[C@@H]1C=C2COC(=O)[C@]2(O)[C@@]2(C)CCCC(C)(C)[C@H]12`, the Potency was 2.82 µM (active). For `O=c1nc(-c2ccccn2)sc2ccccc12`, the Potency was 4.59 µM (active).

Consider `CC[C@@H](C)Nc1cc(C(=O)NC2CC3CC[C@@H](C2)N3c2ccc(C(=O)C3CC3)cn2)c(C)cc1C(N)=O` (stereo partly specified), for which the Potency was 0.0742 µM (active).

Turning to `C/C(=N\N=C(N)N)c1cc(NC(=O)CCCCCCCCC(=O)Nc2cc(/C(C)=N/N=C(N)N)cc(/C(C)=N/N=C(N)N)c2)cc(/C(C)=N/N=C(N)N)c1`, the Potency was 11.5 µM (active). Same read-out and setting: the same measure for `CCCC1(CCC)CCC2(CCN(CCCN(CC)CC)C2)CC1`: 2.63 µM (active). For `CCCCCOc1ccc(-c2ccc(-c3ccc(C(=O)N[C@H]4C[C@@H](O)[C@@H](O)NC(=O)[C@@H]5[C@@H](O)[C@@H](C)CN5C(=O)[C@H]([C@@H](C)O)NC(=O)[C@H]([C@H](O)[C@@H](O)c5ccc(O)cc5)NC(=O)[C@@H]5C[C@@H](O)CN5C(=O)[C@H]([C@@H](C)O)NC4=O)cc3)cc2)cc1` ({pTerphenylCO(4''-OnC5H11)}-[Orn(4R-OH,5R-OH)]T[Hyp][hTyr(3S-OH,4S-OH)]T[Pro(3S-OH,4S-Me)]; lactam 1-C), the “activity change, negative = viability loss” value is -27.7% [at 17.3 µM].

These data come from PubChem BioAssay (NCATS).
